HIV RNase H inh-1 = HIV-1 RT RNase H inhibitors, primary screen, biochemical, fluorescence; Gag-Pol polyprotein (Human immunodeficiency virus type 1 group M subtype B (isolate …; inhibition, % at 10 µM; AID 565, 2006; RT-RNase H RNA/DNA duplex cleavage; 65,000 tested, 1.9% active; in the data active = inhibition above about 50%
HIV RNase H inh-2 = HIV-1 RT RNase H inhibitors, retest, confirmation, biochemical. shares compounds with HIV RNase H inh-1. Recombinant RT RNase H, fluorescent RNA/DNA duplex cleavage. inhibition, % at 10 µM. 1,000 tested, 39% active; in the data active = inhibition above about 48%
* = called active by the depositor. The full list was thinned out, with hits kept by preference.

SMILES	HIV RNase H inh-1	others
CCCc1cc(C(N)=O)c(NC(=O)c2ccco2)s1	48
Clc1cccc(-c2nn3c(-c4ccncc4)nnc3s2)c1	-9
COC(=O)c1ccc(Cl)c(NC(=O)CN(c2ccc3c(c2)OCO3)S(C)(=O)=O)c1	-2
N#Cc1c(SCC(=O)Nc2nccs2)nc2c(c1-c1ccco1)CCCC2	82*	HIV RNase H inh-2=61*
Cc1ccc(NCc2nnc(SCC(=O)Nc3cccc(O)c3)n2CC2CCCO2)c(C)c1 (stereo not given)	4
N#Cc1ccccc1NC(=O)COC(=O)CSc1nc2ccccc2o1	1
CCC1(C(=O)OC)NC(c2ccccc2OC)C2C(=O)N(C)C(=O)C21 (stereo not given)	5
COCCn1c(SCC(=O)Nc2cccc(C(=O)OC)c2)nc2ccccc2c1=O	-32
O=C(NCC1CCCO1)c1cc(-c2ccco2)nc2ccccc12 (stereo not given)	10
CCC(=O)N1CCc2cc(Br)cc(S(=O)(=O)N3CCN(c4ccccn4)CC3)c21	45
O=S(=O)(CC(CN1CCCC1)N1CCCC1)c1ccc2ccccc2c1 (stereo not given)	3
Cn1nnnc1SCC(=O)NC(=O)NCc1ccccc1	-8
COc1ccc(N2CCN(/C(=N\S(=O)(=O)c3ccccc3)Nc3nc(C)cc(C)n3)CC2)cc1	6
O=C(c1ccc2c3c(cccc13)C(=O)N(O)C2=O)N1CCCCC1	80*	HIV RNase H inh-2=70*
Cc1nc2cccc(C(=O)NCc3ccccc3)c2o1	-6
O=C(Cn1c(=O)oc2cc(S(=O)(=O)N3CCCCCC3)ccc21)NC1CCCCCCC1	26
CC(C)CCn1c(SCCc2ccccc2)nc2c1c(=O)[nH]c(=O)n2C	74*	HIV RNase H inh-2=5
CCOC(=O)c1c(NC(=O)c2nn(CC)cc2Br)c(C#N)cn1-c1ccccc1	-56
COc1ccc(-c2nnc3ccc(SCC(=O)N4CCN(c5ccccc5)CC4)nn23)cc1OC	-27
CC(=O)Nc1ccc(S(=O)(=O)N2CCN(c3nc(NC4CCCC4)c4ccccc4n3)CC2)cc1	3
Cc1ccc(-c2cc(C(=O)NC3=NCCS3)c3cc(Br)ccc3n2)o1	95*	HIV RNase H inh-2=80*
c1ccc(Cc2nn3c(COc4ccccc4)nnc3s2)cc1	93*	HIV RNase H inh-2=64*
CCOc1ccc(CCN2C(=O)C3C4C=CC(C4)C3C2=O)cc1OCC (stereo not given)	2
C=COCCNC(=O)Nc1ccc(Cl)cc1Cl	-2
O=C(c1cccnc1Nc1ccc2c(c1)CCC2)N1CCOCC1	84*	HIV RNase H inh-2=9
SMILES	HIV RNase H inh-1	others
Cc1ccc(C)c(NC(=O)C2CC=CCC2C(=O)O)c1 (stereo not given)	1
CCc1ccc(NC(=O)CCNS(=O)(=O)c2cccc3nonc23)cc1	-20
CCN1CCN(c2nc(C)nc3c2sc(=S)n3C)CC1	90*	HIV RNase H inh-2=65*
CC(C)(C)c1cc(Cc2ccccc2)[nH]n1	-36
COc1ccc(-c2nnc3sc(-c4ccccc4OC)nn23)cc1	-4
Cc1oc(-c2cccc(Cl)c2)nc1CN1CCCC(C(=O)NC(C)c2ccc3c(c2)OCCO3)C1 (stereo not given)	-8
Cc1cc(C)n(-c2ccc(C(=O)OCC(=O)N(CC(C)C)C3CCS(=O)(=O)C3)cc2)n1 (stereo not given)	-9
O=C(Nc1ccc(F)cc1)C1CCC(N2C(=O)c3ccccc3C2=O)CC1 (stereo not given)	9
COc1ccc(Cl)cc1NC(=O)c1ccoc1C	-63
CC(CC(=O)NCc1ccccc1)C1CCCO1 (stereo not given)	2
Cc1nc(SCC(=O)Nc2c(C)n(C)n(-c3ccccc3)c2=O)n[nH]1	-13
OCCN1CCN(c2ncnc3c2sc2nc(N4CCOCC4)c4c(c23)CCC4)CC1	-24
COCCSc1nnc(NC(=O)CSCc2ccccc2)s1	-1
O=C(Nc1ccc(-c2noc(CCc3ccccc3)n2)cc1)c1ccco1	-1
COc1ccc(-n2ncc3c(N4CCN(c5cc(C)ccc5C)CC4)ncnc32)cc1	54*	HIV RNase H inh-2=8
CC1=C(SCCC#N)S/C(=C2\SC(C)=C(SCCC#N)S2)S1	72*	HIV RNase H inh-2=65*
O=C(COc1cc(Cl)ccc1Cl)Nc1nnc(CC(=O)N2CCOCC2)s1	80*	HIV RNase H inh-2=11
Cc1ccc(CNC(=O)c2coc(=O)c3ccccc23)o1	-18
COc1ccc(Cn2nnnc2C(c2cccs2)N2CCN(c3ccccc3)CC2)cc1 (stereo not given)	9
C=CCn1c(SCC(=O)Nc2ccc3c(c2)OCO3)nc2ccccc2c1=O	-6
COCCOC(=O)C1=C(C)NC(=O)NC1c1c(F)cccc1Cl (stereo not given)	-5
O=C(c1ccc2c3c(cccc13)CC2)N1CCOCC1	6
Cc1ccc(Cn2c(SCC(C)C)nc3c2c(=O)[nH]c(=O)n3C)cc1	87*	HIV RNase H inh-2=58*
CC1CCCC(C)N1CCNC(=O)C1CCN(S(=O)(=O)N2CCCCC2)CC1 (stereo not given)	-2
Cc1nc(SCC(=O)NCc2ccco2)c2c(C)c(C)sc2n1	-15
SMILES	HIV RNase H inh-1	others
CCOC(=O)c1cnn(-c2nc3sc4c(c3c(=O)[nH]2)CCCC4)c1N	-2
Cn1cccc1-c1nc2ccc(NC(=O)c3cccs3)cc2[nH]1	0
COC(=O)CSC1=C(C#N)C(c2ccc(C(C)C)cc2)CC(=O)N1 (stereo not given)	-9
CCn1c(=NC(=O)CN2C(=O)CCC2=O)sc2c(OC)ccc(OC)c21	-12
CC(=O)c1ccc(C#CC(C)(C)O)s1	-10
C=CCOC(=O)CC(NC(=O)c1ccccc1)c1ccccc1 (stereo not given)	-6
O=C(CCS(=O)(=O)Cc1ccccc1)Nc1nc2c(s1)CCCC2	-18
COCCCn1c(-c2ccco2)nc2ccccc2c1=O	-24
O=C(NCc1ccco1)c1cccc(-c2nnc(-c3ccccc3)o2)c1	-11
O=C(COC(=O)c1ccccn1)Nc1cc(Cl)ccc1Cl	-16
Nc1c(C(=O)Nc2ccccc2)sc2nc(-c3ccco3)ccc12	87*	HIV RNase H inh-2=4
CCn1c(=O)cc(SCC(=O)N2CCN(C3CCCCC3)CC2)c2ccccc21	-7
CCCCn1c(SCC(=O)Nc2cc(C)on2)nc2ccccc2c1=O	34
Cc1c(/C=N/n2cnnc2)c2ccccc2n1C	-33
CC(=O)N=c1c(C#N)cc2c(=O)n3cccc(C)c3nc2n1CC(C)C	3
CCSc1nnc(NC(=O)CSc2nnc(-c3c[nH]c4ccccc34)n2C)s1	-10
COc1cccc(C2C(C#N)=C(N)Oc3c2oc(CO)cc3=O)c1OC (stereo not given)	-5
NCCCCCNC(=O)/C=N\O	-9
COc1ccc2[nH]c(=O)c(CN(Cc3nnnn3Cc3ccco3)C3CCCCC3)cc2c1	33
O=C(Cc1ccc(Br)cc1)N1CCCCCC1	-7
Nc1c(C(=O)NCc2ccco2)sc2nc(N3CCOCC3)c3c(c12)CCCC3	54*	HIV RNase H inh-2=3
O=C(NCc1ccc(F)cc1)C1CCC(=O)N1C1CCCCC1 (stereo not given)	-11
CCCN(C(=O)c1cccs1)c1nnc(-c2ccncc2)s1	-11
Cc1nnc(Oc2ccccc2F)c2ccccc12	-14
Cc1noc(/C=C/c2ccco2)c1S(=O)(=O)N1CCC(C(=O)N2CCc3ccccc3C2)CC1	38
C/C(Cl)=C/CSc1nc2c(c(=O)[nH]c(=O)n2C)n1C(C)C	-21

Bioassay records from PubChem BioAssay.
